According to PubChem BioAssay (NCATS):
Results filed as inconclusive are left out. Entries that show only a call come without a potency. Activity calls are given as the source filed them. Calls follow the shape of the dose curve; as a rule, active = well fitted curve in the direction sought with a large enough effect; inconclusive = small, poorly fitted or top-dose-only effect, or another doubt; inactive = no such curve, though single readings can be large; an effect the other way counts as inactive or inconclusive.

Experiments:
[1] = molecular target: Aldehyde dehydrogenase, mitochondrial (Homo sapiens) (UniProt P05091); experiment: qHTS for Inhibitors of the Aldehyde Dehydrogenase Family (ALDH2) Primary screen (AID 2061308); also: nearly all actives have a fitted effect of over 55% in size
[2] = molecular target: Retinaldehyde dehydrogenase 3 (Homo sapiens) (UniProt P47895); experiment: qHTS for Inhibitors of the Aldehyde Dehydrogenase Family (ALDH1A3) Primary screen (AID 2061315)
[3] = BET inhibitor-based combinations targeting novel dependencies in MECOM-rearranged (r) AML: OCI-AML3 cell line (AID 2202232); conditions: Potency: OCI-AML3 viability; also: series mostly up to about 46 µM; nearly all actives have a fitted effect of over 35% in size
Procedure, shortened: (§1)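 500 cells/well; 11-pt dose curve; 48 h, standard incubator; CellTiter-Glo luminescence after 15 min RT; DMSO/empty-well normalization; AUC plus Z-AUC (mean-centered within each line).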

[4] = BET inhibitor-based combinations targeting novel dependencies in MECOM-rearranged (r) AML: HNT-34 cell line (AID 2202234); also: nearly all actives have a fitted effect of over 35% in size; also: potency is read from the fitted curve at half-maximal effect
Procedure, shortened: (§2)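 Cells were plated at 500 per well and exposed to each drug across an 11-point dose range for 48 hr at standard incubator conditions. Viability was read by CellTiter-Glo luminescence, and activity was expressed as AUC and per-cell-line Z-transformed AUC.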

[5] = BET inhibitor-based combinations targeting novel dependencies in MECOM-rearranged (r) AML: UCSD-AML1 cell line (AID 2202235); also: series mostly up to about 46 µM; nearly all actives have a fitted effect of over 40% in size
Procedure, shortened: as §2

[6] = BET inhibitor-based combinations targeting novel dependencies in MECOM-rearranged (r) AML: AML-191 cell line (AID 2202236; also: nearly all actives have a fitted effect of over 35% in size; also: potency is read from the fitted curve at half-maximal effect)
Procedure, shortened: as §1

[7] = BET inhibitor-based combinations targeting novel dependencies in MECOM-rearranged (r) AML: AML-194 cell line (AID 2202237; also: nearly all actives have a fitted effect of over 40% in size; also: potency is read from the fitted curve at half-maximal effect)
Procedure, shortened: as §1

[8] = BET inhibitor-based combinations targeting novel dependencies in MECOM-rearranged (r) AML: MV-4-11 cell line (AID 2202233); also: potency is read from the fitted curve at half-maximal effect; nearly all actives have a fitted effect of over 45% in size
Procedure, shortened: as §2

[9] = BET inhibitor-based combinations targeting novel dependencies in MECOM-rearranged (r) AML: SET-2 cell line (AID 2202231); conditions: SET-2 AML cells viability, CellTiter-Glo luminescence, 48 h; viability: active compounds read low, concentration not given here; also: nearly all actives have a fitted effect of over 35% in size; also: potency is read from the fitted curve at half-maximal effect
Procedure, shortened: as §1

Compound | Potency [1] | Potency [2] | Potency [3] | Potency [4] | Potency [5] | Potency [6] | Potency [7] | Potency [8] | viability [9] | Potency [9]
O=C(CO)N1CCC(c2[nH]nc(-c3ccc(Cl)cc3)c2-c2ccncn2)CC1 | inactive | inactive | inactive | inactive | inactive | inactive | inactive | – | – | –
COc1cc2ncnc(Nc3ccc(O)c(Br)c3)c2cc1OC | inactive | inactive | – | 5.25 µM (active) | – | – | – | 1.48 µM (active) | – | –
COc1ccc(Cl)c(Nc2nc3ccccc3nc2NS(=O)(=O)c2cccc(NC(=O)C(C)(C)N)c2)c1 | inactive | inactive | – | 23.5 µM (active) | – | 16.6 µM (active) | 20.9 µM (active) | 7.42 µM (active) | 103% (inactive) | –
O=C(O)C1(Cc2cccc(Nc3nccs3)n2)CCC(Oc2cccc(Cl)c2F)CC1 (stereo not drawn) | inactive | inactive | – | 0.468 µM (active) | – | – | – | 1.32 µM (active) | – | –
CCn1c(N)c(C(=O)NC)c(=O)c2ccc(C#CC(C)(O)COC)nc21 (stereo not drawn) | inactive | inactive | – | – | inactive | 23.5 µM (active) | inactive | 5.25 µM (active) | 91.1% (inactive) | –
CN1CC[C@@H](c2c(O)cc(O)c3c(=O)cc(-c4ccc(C(F)(F)F)cc4Cl)oc23)[C@@H]1CO | inactive | inactive | – | – | – | – | – | 20.9 µM (active) | – | –
COc1ccc(OC)c(-c2nnc3ccc(-c4ccc(OC)c(O[C@@H]5CCOC5)c4)nn23)c1 | inactive | inactive | – | 1.05 µM (active) | – | 2.35 µM (active) | 2.35 µM (active) | 5.25 µM (active) | – | 8.33 µM (active)
Cc1ccc(NC(=O)c2ccc(CN3CC[C@H](N(C)C)C3)c(C(F)(F)F)c2)cc1Nc1nccc(-c2cncnc2)n1 | inactive | inactive | – | 0.0407 µM (active) | – | – | – | 8.11 µM (active) | – | –
